# Screens as filed in PubChem BioAssay.
# CF NFkB block = inhibitors of PAF-induced NF-kB signaling, primary screen, cell-based, GFP fluorescence, uHTS; KKLEB NF-kB-GFP reporter, GFP fluorescence overnight; inhibition, % at 5 µM; actives 0.86% (n = 360,000); AID 588850, 2011;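 active = at least 50% inhibition at 5 µM, scaled per plate between neutral and stimulator controls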;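 note: PAF is a Pseudomonas aeruginosa culture filtrate used as stimulus; plate controls were PAF-stimulated DMSO wells for no effect and unstimulated DMSO wells for full effect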
# Peg3 prom inh = Peg3 promoter-driven luciferase inhibitors, primary screen, cell-based, HeLa, luciferase luminescence; HeLa PEG-Prom luciferase reporter, overnight; inhibition, % at 20 µM; actives 1.7% (n = 360,000); AID 588405, 2011;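 active = inhibition of at least 50% at 20 µM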
# HSP90 refold inh = HSP90 inhibitors, primary screen, cell lysate, luminescence. Heat shock protein HSP 90 (rabbit reticulocyte lysate; luciferase refolding). Rabbit reticulocyte lysate, luciferase refolding luminescence, 3 h. inhibition, % at 5.6 µM. actives 0.91% (n = 290,000);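 active = inhibition above the screen-wide mean plus 3 SD, computed separately per campaign, cut at about 16% in these data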;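 note: 0% = DMSO wells and 100% = 60 µM geldanamycin wells; inhibitors lower the luminescence because luciferase stays unfolded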
# LGR2 antag = inhibitors of bursicon-induced LGR2 CRE-luciferase signal, primary screen, cell-based, HEK293, CRE-luciferase reporter, bursicon stimulation; bursicon-stimulated, 4 h; inhibition, % at 9.99 µM; actives 0.35% (n = 380,000);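 active = drop in luminescence signal, shown as inhibition above about 50% in the replicate tests, limit read from the data, passing the limit was not always enough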;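 note: agonist challenge used bursicon conditioned medium at about half maximal strength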
# Mdm2 MdmX PPI = inhibitors of human Mdm2-MdmX association, primary screen, cell-based, luminescence, split luciferase, SaOS-2, uHTS | SaOS-2 split-luciferase Mdm2/MdmX complementation | inhibition, % at 8 µM | actives 3% (n = 330,000) | AID 485346, 2010;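 active = inhibition of at least 50% at 8 µM in the primary screen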
# Target sequence (O15151 whole entry, looked up): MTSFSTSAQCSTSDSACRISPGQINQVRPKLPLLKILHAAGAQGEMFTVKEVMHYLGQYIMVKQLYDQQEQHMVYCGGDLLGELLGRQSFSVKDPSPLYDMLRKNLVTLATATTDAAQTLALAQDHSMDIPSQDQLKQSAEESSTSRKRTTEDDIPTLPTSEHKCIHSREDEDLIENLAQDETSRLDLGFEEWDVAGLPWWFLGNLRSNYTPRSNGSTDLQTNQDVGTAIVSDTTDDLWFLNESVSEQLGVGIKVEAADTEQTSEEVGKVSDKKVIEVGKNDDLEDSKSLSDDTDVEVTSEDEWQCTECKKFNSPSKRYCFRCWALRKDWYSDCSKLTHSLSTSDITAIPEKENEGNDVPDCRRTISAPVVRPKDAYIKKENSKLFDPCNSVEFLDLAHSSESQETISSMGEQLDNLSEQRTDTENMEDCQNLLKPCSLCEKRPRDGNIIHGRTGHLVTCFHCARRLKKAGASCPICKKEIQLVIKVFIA
# Target sequence (Q00987 whole entry, looked up): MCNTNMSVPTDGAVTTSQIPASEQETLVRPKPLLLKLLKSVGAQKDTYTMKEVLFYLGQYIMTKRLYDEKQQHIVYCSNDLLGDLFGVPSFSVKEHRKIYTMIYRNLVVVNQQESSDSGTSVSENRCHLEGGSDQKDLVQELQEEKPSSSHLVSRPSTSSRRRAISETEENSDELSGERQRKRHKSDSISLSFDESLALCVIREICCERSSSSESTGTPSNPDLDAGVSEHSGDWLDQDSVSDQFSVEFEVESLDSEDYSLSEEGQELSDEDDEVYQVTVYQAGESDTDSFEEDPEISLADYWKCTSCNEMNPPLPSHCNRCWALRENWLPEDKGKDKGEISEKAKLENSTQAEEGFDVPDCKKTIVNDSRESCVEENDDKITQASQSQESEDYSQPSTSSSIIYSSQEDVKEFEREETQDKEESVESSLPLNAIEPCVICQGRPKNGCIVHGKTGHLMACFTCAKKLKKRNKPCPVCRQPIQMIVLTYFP
# KKLEB tox = cytotoxicity in KKLEB CF airway cells, primary screen, cytotoxicity control for CF NF-kB inhibitor project, cell-based, uHTS, fluorescence assay plates; actives 0.36% (n = 360,000); activity change (cytotoxicity), % at 5 µM; KKLEB CF airway cells viability, ATPlite luminescence, overnight; active compounds read low; cells stimulated with P. aeruginosa culture filtrate;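 active = corrected activity change at or below -50% at 5 µM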
# Mdm2 MdmX conf = Mdm2-MdmX complex disruptors, retested hits, confirmation, luminescence, single concentration. actives 55% (n = 10,000). AID 489028, 2010. Mdm2-MdmX binding, luminescent assay. inhibition, % at 8 µM. shares compounds with Mdm2 MdmX PPI; in the data active = inhibition above about 40%
# Full FLuc ctr = full-length luciferase signal inhibition, confirmation, counter-screen for Mdm2/MdmX interaction inhibitor project, cell-based, single concentration, SaOS-2; shares compounds with Mdm2 MdmX PPI; SaOS-2 full-length luciferase counterscreen, luminescence; inhibition, % at 8 µM; actives 77% (n = 6,200); AID 504607, 2011;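 active = mean inhibition at 8 µM reaching about 37%, which flags the compound as non-specific, limit read from the data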;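 note: p53-null SaOS-2 cells with luciferase driven by a doxycycline-inducible promoter; compound on cells about two nights before reading with doxycycline added after day one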
# Active calls of the source: *; u = inconclusive; x = no result shown. Most compounds without a hit are left out; they make up all but 3.6% or so of the library.
SMILES,CF NFkB block,Peg3 prom inh,HSP90 refold inh,LGR2 antag,Mdm2 MdmX PPI,KKLEB tox,Mdm2 MdmX conf,Full FLuc ctr
C[C@@H]1CN([C@@H](C)CO)C(=O)c2cccc(NC(=O)c3cnccn3)c2O[C@H]1CN(C)C(=O)Nc1cccc2ccccc12,x,x,x,14,x,x,x,x
COc1ccc(-c2ccc(C#N)c(OC(=O)c3c(Cl)cccc3Cl)n2)cc1,18,6,-4,0,64*,-13,28,x
COc1ccc(-c2ccc(CN3C(C(C)C)C(=O)N(Cc4cn(CCC5OCCO5)nn4)CCS3(=O)=O)cc2)cc1OC (stereo unspecified),29,13,x,4,x,-16,x,x
CO[C@@H](CN(C)C(=O)c1cnccn1)[C@H](C)CN([C@@H](C)CO)S(=O)(=O)c1ccc(F)cc1,x,x,x,9,x,x,x,x
CSc1ccc(S(=O)(=O)N2c3ccccc3CC2C)cc1 (stereo unspecified),10,36,-2,12,53*,-11,54*,65*
COCC(=O)Nc1ccc2c(c1)[C@H]1C[C@@H](CC(=O)N3CCOCC3)O[C@@H](CO)[C@H]1O2,x,x,x,14,x,x,x,x
CCc1nc2ccc(C(=O)N3CCN(CC)CC3)cc2nc1CC,7,10,-2,5,-1,1,x,x
CN1CCN(C(=O)CCCN2C(=O)/C(=C/c3cccc(Br)c3)SC2=S)CC1,2,17,15,6,63*,8,31,29
C#CCOCCOCCOCCNc1nc(N2CCN(C(=O)CCCCCCCCCCNC(=O)Cn3cc(C[C@@H](C)O)nn3)CC2)nc(N2CCN(C(=O)CCCCCCCCCCNC(=O)[C@@H]([C@H](C)CC)n3cc(CCCCCN)nn3)CC2)n1,20,101*,x,x,98*,-40,77*,27
Cc1ccc(S(=O)(=O)Oc2ccccc2/C=N/NC(N)=S)cc1,10,17,4,x,54*,-11,56*,45*
C[C@@H]1CN([C@H](C)CO)C(=O)c2cc(N(C)C)ccc2O[C@@H]1CN(C)C(=O)Nc1ccc(F)cc1,x,x,x,13,x,x,x,x
CN(C)c1ccc2c(c1)OC(N)=C(C#N)C2c1cccc(F)c1 (stereo unspecified),-10,14,4,x,65*,-23,62*,97*
COc1ccccc1-c1nnc2n1N=C(c1ccc(O)c(O)c1)CS2,47,27,-3,x,50*,-39,58*,140*
COc1cccc(-c2ccc([C@H]3[C@@H](C#N)N(C(=O)c4ccccn4)[C@H]3CO)cc2)c1,x,x,x,4,x,x,x,x
Cc1c(-c2ccc(F)cc2)nc(N)c(C#N)c1-c1cccs1,16,17,3,x,26,-15,x,x
CN(c1ccccc1)S(=O)(=O)c1cccc(NC(=O)c2cccc(C#N)c2)c1,0,45,x,9,42,-9,x,x
COCC(C)n1c(C)cc(C(=O)COC(=O)c2cnc(Cl)c(Cl)c2)c1C (stereo unspecified),-10,16,x,2,18,4,x,x
O=c1c(Cl)c(Cl)cnn1Cc1ccc(F)cc1,35,74*,5,u,93*,-5,35,x
Oc1ccc(Br)cc1-c1cc(-c2ccc(Cl)cc2)n[nH]1,11,-54,-3,x,85*,3,32,6
CCOc1ccc(NS(=O)(=O)c2ccc(-c3cnc(C4CC4)o3)cc2)cc1,15,35,-1,8,57*,-8,57*,52*
O=S1(=O)c2ccc(Br)cc2N2CCC[C@@H]2CN1C1CC1,4,15,x,4,x,-3,x,x
CCOC(=O)c1ccc(-c2ccc(C3Nc4ccccc4C(=O)N3O)o2)cc1 (stereo unspecified),3,-15,8,-39,72*,0,62*,58*
C=CC[C@@H](CC(=O)N(CCO)Cc1ccccc1)C(=O)N[C@@H](COC(=O)[C@@H](CC=C)Cc1ccc(F)cc1)Cc1c[nH]c2ccccc12,30,43,x,38,76*,-6,21,x
Oc1ccc(CN2CCN(Cc3ccccc3)CC2)c2cccnc12,-10,-25,-2,x,27,-4,x,x
C=C1C(=O)C=C2CN(C(=O)c3ccccc3)[C@@](Cc3ccc(F)cc3)(C(=O)OC)[C@@H]12,75*,99*,18*,x,100*,-91*,100*,1
SMILES,CF NFkB block,Peg3 prom inh,HSP90 refold inh,LGR2 antag,Mdm2 MdmX PPI,KKLEB tox,Mdm2 MdmX conf,Full FLuc ctr
COc1cc(OC)c2c(-c3cccc(-c4ccc(O)cc4)c3)cc(=O)oc2c1,13,-2,x,17,73*,-2,56*,43*
CC(C)NC(=O)N(C)C[C@@H]1Oc2ccc(NC(=O)c3ccncc3)cc2CC(=O)N([C@@H](C)CO)C[C@H]1C,x,x,x,2,x,x,x,x
N#C[C@H]1[C@@H](c2ccccc2)[C@@H](CO)N1S(=O)(=O)c1ccc(-c2ccccc2)cc1,x,x,x,12,x,x,x,x
CNC[C@H]1Oc2ccc(NC(=O)Nc3ccc4c(c3)OCO4)cc2CC(=O)N([C@@H](C)CO)C[C@H]1C,x,x,x,7,x,x,x,x
CC(=O)O[C@@]12CO[C@@H]1C[C@H](O)[C@@]1(C)C(=O)[C@H](O)C3=C(C)[C@@H](OC(=O)[C@H](O)[C@@H](NC(=O)OC(C)(C)C)c4ccccc4)C[C@](O)([C@@H](OC(=O)c4ccccc4)[C@H]21)C3(C)C,x,x,5,x,56*,x,62*,53*
CC(C)=CC(=O)N1CC[C@@H](N2CCN(c3ccccc3F)CC2)[C@H](O)C1,-10,-6,-2,1,-4,0,x,x
CCC(=O)c1ccc(OCC(O)CN(C)C2CCCCC2)cc1 (stereo unspecified),3,-11,2,x,15,2,x,x
CN(C)CCCN(C(=O)c1ccc2c(c1)CCCC2)c1nc2ccc(Cl)cc2s1,11,108*,-6,7,54*,-24,19,x
CCCNC(=O)N1C[C@H](O)COC[C@@H]2O[C@@H](CC(=O)N[C@@H]3CCN(Cc4ccccc4)C3)CC[C@H]21,x,x,x,3,x,x,x,x
CCNC(=O)C[C@H]1C=C[C@H](NC(=O)C2CC2)[C@H](CO)O1,x,x,x,-7,x,x,x,x
CC(=O)N1[C@@H](CO)[C@@H]2c3ccccc3N(S(=O)(=O)c3ccc(F)cc3)C[C@@H]21,x,x,x,-1,x,x,x,x
Cc1nn(-c2ccccc2)c(C)c1/C=N/NC(=O)c1cc(-c2ccc(Br)s2)[nH]n1,30,37,-4,x,49,-16,x,x
COc1ccc(-c2cccc(-c3cc(=O)oc4cc(OC)cc(OC)c34)c2)cc1,46,-4,x,-7,78*,-16,54*,68*
